According to PubChem BioAssay (Tox21):
Where “and” joins values, the source holds several entries; their conditions need not be identical. Equal values may be shown once. Inconclusive results are not listed. Entries that show only a call come without a potency. Some compounds were tested as several samples or in several runs, with calls that do not always agree. Calls of active or inactive are those of the source. Calls follow the shape of the dose curve; as a rule, active = well fitted inhibition curve with a large enough effect in the repeat runs; inconclusive = weak or mixed curves; inactive = no such curve, though single readings can be large or run the other way.

target: Cytochrome P450 2C9 (Homo sapiens) (UniProt P11712); test: Cytochrome P450 Family 2 Subfamily C Member 9 (CYP2C9) small molecule antagonists: luciferase reporter qHTS assay (AID 1671198); details: P450-Glo CYP2C9 enzyme assay, luciferin luminescence; series mostly up to 115 µM; also: nearly all actives have a fitted effect of over 50% in size
Description: U.S. Tox21 Program National Center for Advancing Translational Sciences [NCATS] U.S. Environmental Protection Agency [EPA] National Institutes of Environmental Health Sciences [NIEHS] National Toxicology Program [NTP] U.S. Food and Drug Administration [FDA] Tox21 Assay Overview: Cytochrome P450 (CYP) enzymes are membrane-bound hemeproteins that play a key role in metabolism of drugs and xenobiotics. Evaluation of the effect of chemicals on CYP isozymes is useful to minimize the adverse drug reactions and toxicities in drug development process. Tox21 chemicals were tested for their effect on CYP enzyme activities by using P450-Glo (TM) screening systems (Promega Corporation, Madison, WI). These systems provide a luminescent method containing proluciferin substrates and are converted to luciferin products by CYP isozymes. The luciferin products formed are detected with a luciferin detection reagent, and the amount of light produced is proportional to CYP activity. P450-Glo (TM) CYP2C9 screening system (Catalog. No. V9790) was used to detect the compounds that interfere in CYP2C9 activity.
Tox21 Assay Protocol Summary: Two ul of enzyme-substrate mix was dispensed into medium binding white/solid 1536-well plates (Greiner Bio-One North America Inc., Monroe, NC) using a BioRaptr Flying Reagent Dispenser (FRD, Beckman Coulter, Brea, CA). […] The assay plates were incubated at room temperature for 10 min. Then 2 ul of NADPH regeneration solution was added to each well of the assay plates using an FRD and incubated at 37C for 1 h. The reaction was stopped by adding 4 ul of detection reagent using an FRD and after 20 min incubation at room temperature the luminescence signal was measured using a ViewLux plate reader (Perkin Elmer, Shelton, CT). Data were expressed as relative luminescence units.
Potency is read from the fitted curve at half-maximal effect.

Sequence of Cytochrome P450 2C9 (Homo sapiens) (P11712 whole entry, looked up): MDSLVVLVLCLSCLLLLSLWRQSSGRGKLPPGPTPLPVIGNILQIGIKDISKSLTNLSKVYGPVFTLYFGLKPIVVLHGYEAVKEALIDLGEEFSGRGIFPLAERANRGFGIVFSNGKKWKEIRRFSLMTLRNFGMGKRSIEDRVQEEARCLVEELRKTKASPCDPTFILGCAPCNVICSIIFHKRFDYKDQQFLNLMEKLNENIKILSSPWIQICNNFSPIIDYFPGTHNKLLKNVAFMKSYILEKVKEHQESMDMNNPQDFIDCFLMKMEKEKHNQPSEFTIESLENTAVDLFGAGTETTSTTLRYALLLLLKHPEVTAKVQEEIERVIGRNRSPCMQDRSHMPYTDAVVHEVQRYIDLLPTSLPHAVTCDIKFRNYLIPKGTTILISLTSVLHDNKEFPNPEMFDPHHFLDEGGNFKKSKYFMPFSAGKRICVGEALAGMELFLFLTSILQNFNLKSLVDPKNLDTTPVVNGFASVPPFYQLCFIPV

Row | SMILES | Potency
1 | CCc1cccc(C)c1N | inactive
2 | CCCCCOC(C)=O | 10 µM (active)
3 | CCCCCCCCCCCCCCO | inactive
4 | O=C(O)c1ccc2c(c1)C(=O)OC2=O | inactive
5 | CCC(O)OCCCOC (stereo not given) | inactive
6 | C#CCN(C)Cc1ccccc1 | inactive
7 | O=C(O)c1cc(=O)c2c(OCC(O)COc3cccc4oc(C(=O)O)cc(=O)c34)cccc2o1 | inactive
8 | c1ccc2scnc2c1 | inactive
9 | CCCCCCCCCCCCOCCO | 39.9 µM (active)
10 | OCC(CO)(CBr)CBr | inactive
11 | C[Si](O[Si](C)(C)C)O[Si](C)(C)C | inactive
12 | CCOC(=O)NNc1nncc2ccccc12 | inactive
13 | O=S(=O)(O)c1ccc2ccccc2c1 | inactive
14 | CC(C)(N)CO | inactive
15 | O=C(O)c1ccc(C(=O)O)cc1 | inactive
16 | CC(=O)Nc1ccccc1 | inactive
17 | O=c1[nH]c(=O)n([C@H]2C[C@H](O)[C@@H](CO)O2)cc1Br | inactive
18 | COS(C)(=O)=O | inactive
19 | O=P(OC(CCl)CCl)(OC(CCl)CCl)OC(CCl)CCl | 35.4 µM (active) and 35.6 µM (active)
20 | Nc1cc([N+](=O)[O-])ccc1O | 31.7 µM (active) and 39.7 µM (active)

Row | SMILES | Potency
21 | COc1cc(Cc2cnc(N)nc2N)cc(OC)c1OC | inactive
22 | OC[C@H]1O[C@@](CO)(O[C@H]2O[C@H](CO)[C@@H](O)[C@H](O)[C@H]2O)[C@@H](O)[C@@H]1O | inactive
23 | O=C(O)c1cc(C(=O)O)cc(S(=O)(=O)O)c1 | inactive
24 | Cc1ccc(N(C)C)cc1 | inactive
25 | Cc1cc(C)c(C)cc1C | inactive
26 | CSCCC=O | 35.6 µM (active)
27 | CCCCCC/C(C=O)=C\c1ccccc1 | 35.6 µM (active)
28 | CC(C)c1ccc(S(=O)(=O)O)cc1 | inactive
29 | C/C=C1/CC2C=CC1C2 (stereo not given) | inactive and 39.9 µM (active)
30 | CCCC(C)=O | inactive
31 | O=S1(=O)CC=CC1 | inactive
32 | CCN(CC)c1ccc(C(=O)c2ccccc2C(=O)O)c(O)c1 | 35.7 µM (active) and 31.7 µM (active)
33 | CC(C)CC(=O)CC(C)C | inactive
34 | CCCCCCOCCO | inactive
35 | CC1=C(C)S(=O)(=O)CCS1(=O)=O | inactive
36 | O=C(CC(C(=O)OC1CCCCC1)S(=O)(=O)O)OC1CCCCC1 (stereo not given) | 40.1 µM (active) and 35.1 µM (active)
37 | CCCCCC(N)=O | inactive
38 | CCCCC(CC)COC(=O)CCCCC(=O)OCC(CC)CCCC (stereo not given) | 28.3 µM (active)
39 | CC(=O)c1ccccc1 | inactive
40 | C=CCOC(=O)c1ccccc1C(=O)OCC=C | 3.93 µM (active) and 5.64 µM (active)
